Results published in paper PMC4336329 (PLoS ONE, 2015).
In all, about 310,000 compounds went through this assay and about 14,000 (4.5%) showed an effect of 50% or more. Effects have a minus sign here. This is one part of a sample in which strong results are shown more often than they occur.

target: human ether-à-go-go-related gene (hERG) potassium channel (human, UniProt Q12809); experiment: primary screen, population patch clamp on CHO cells stably expressing hERG; higher = less effect of the substance
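Note: peak tail current of the secondary pulse compared with the same well before compound.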

human ether-à-go-go-related gene (hERG) potassium channel, sequence (Q12809 whole entry, looked up): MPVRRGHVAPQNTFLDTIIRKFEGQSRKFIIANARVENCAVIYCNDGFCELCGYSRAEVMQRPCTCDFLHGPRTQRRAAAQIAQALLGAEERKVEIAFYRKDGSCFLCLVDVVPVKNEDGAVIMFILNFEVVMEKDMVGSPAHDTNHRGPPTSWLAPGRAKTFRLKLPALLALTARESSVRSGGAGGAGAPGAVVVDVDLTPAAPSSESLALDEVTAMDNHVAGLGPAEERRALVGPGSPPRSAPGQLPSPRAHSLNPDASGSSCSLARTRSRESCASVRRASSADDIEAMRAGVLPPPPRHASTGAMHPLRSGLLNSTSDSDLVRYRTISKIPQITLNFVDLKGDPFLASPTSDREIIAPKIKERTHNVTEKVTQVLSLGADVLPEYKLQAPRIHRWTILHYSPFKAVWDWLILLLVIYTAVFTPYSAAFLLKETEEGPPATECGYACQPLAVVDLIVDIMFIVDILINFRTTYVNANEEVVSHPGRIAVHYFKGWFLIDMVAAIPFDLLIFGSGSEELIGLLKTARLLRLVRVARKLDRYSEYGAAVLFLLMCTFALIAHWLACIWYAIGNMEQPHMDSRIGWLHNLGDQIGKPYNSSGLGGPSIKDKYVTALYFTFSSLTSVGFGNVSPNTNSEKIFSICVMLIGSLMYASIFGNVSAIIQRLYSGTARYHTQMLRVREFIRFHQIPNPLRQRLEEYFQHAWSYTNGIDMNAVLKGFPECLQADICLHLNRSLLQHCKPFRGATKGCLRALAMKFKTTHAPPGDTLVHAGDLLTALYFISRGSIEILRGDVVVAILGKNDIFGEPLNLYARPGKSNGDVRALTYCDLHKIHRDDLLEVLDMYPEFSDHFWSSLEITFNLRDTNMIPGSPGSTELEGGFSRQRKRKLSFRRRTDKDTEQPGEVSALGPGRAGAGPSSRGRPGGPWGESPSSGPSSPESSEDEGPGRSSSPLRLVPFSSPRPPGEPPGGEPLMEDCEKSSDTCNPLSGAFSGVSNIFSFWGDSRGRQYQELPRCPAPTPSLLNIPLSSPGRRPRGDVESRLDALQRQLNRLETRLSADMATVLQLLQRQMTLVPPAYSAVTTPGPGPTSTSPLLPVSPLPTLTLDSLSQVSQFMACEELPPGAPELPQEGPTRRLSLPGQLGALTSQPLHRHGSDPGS

Compound	hERG current change (%, negative = inhibition) at 10uM
COC(=O)C1=CN(CCCN2CCCC2=O)C=C(C(=O)OC)C1c1cccs1	-25.1%
COc1ccccc1C(=O)NCCC(=O)Nc1nc2ccccc2[nH]1	-12.6%
COc1ccc(/C=N/Nc2nc3ccccc3[nH]2)cc1OC	-21.8%
Cl.Fc1ccc(Cn2nnnc2C(c2ccc(Cl)cc2)N2CCSCC2)cc1 (centres unmarked)	-1.72%
O=C(NCC1CCCO1)c1cnn2c1NC(c1ccccc1)CC2C(F)(F)F (centres unmarked)	1.68%
Cc1ccc(C(=O)NNC(=O)CSc2nnc(-c3ccncc3)n2C)cc1	24.9%
CC(C)N1CCN(Cc2cccc3c2OCO3)CC1CCO (centres unmarked)	-0.928%
CN(C)S(=O)(=O)c1ccc(N2CCCC2)c(C(=O)NNC(=O)c2ccc(F)cc2)c1	15.5%
Cc1ccc(S(=O)(=O)N(C)CCCC(=O)Nc2cccc3ccccc23)cc1	-28.1%
C=CCn1c2ccccc2c2nnc(SCc3ccc4nonc4c3)nc21	0.592%
CCCCNC(=O)CSc1nc2cc3c(cc2c(=O)n1CCCN(CC)CC)OCO3	-62.6%
COc1ccccc1C(CC(=O)Nc1ccc(Cl)cc1)c1ccc(OC(C)C)cc1 (centres unmarked)	1.17%
Cn1c(=O)n(C)c2cc([N+](=O)[O-])c(N3CCN(C(=O)c4ccccc4)CC3)cc21	-36.1%
COc1ccc(N2CCN(C(=O)CN3CCN(C(c4ccccc4)c4ccccc4)CC3)CC2)cc1.Cl	-46%
Cc1nc(N2CCN(S(=O)(=O)c3ccc(F)cc3)CC2)c2c(C)c(C)sc2n1	-6.58%
COc1ccc(/C(N)=N/OC(=O)/C=C/c2ccccc2)cc1	-37.2%
O=C(CSc1nnc(-c2cccnc2)n1-c1ccccc1)NCc1ccc2c(c1)OCO2	-69%
O=C(NCC(c1ccco1)N1CCCC1)c1ccc(Cl)c(S(=O)(=O)N2CCc3ccccc32)c1 (centres unmarked)	-51%
CCN(CC)S(=O)(=O)c1ccc(N2CCOCC2)c(NC(=O)c2ccccc2F)c1	-15.8%
O=C(NCc1ccccn1)C1CCCN(Cc2cnn(-c3ccccc3)c2-n2cccc2)C1 (centres unmarked)	-24.5%
Cc1cccn2c(=O)c(C(=O)NC3CCCCC3)c(O)nc12	31.3%
CCc1[nH]c(=S)c(C#N)c2c1CCCC2	14.9%

Compound	hERG current change (%, negative = inhibition) at 10uM
CCOc1ccccc1NC(=O)C(NCCc1ccc(OC)cc1)c1ccccc1 (centres unmarked)	-4.48%
CC12CCC(C(=O)NCCc3ccccc3)(OC1=O)C2(C)C (centres unmarked)	9.83%
COc1ccc(N2CCN(S(=O)(=O)CCNC(=O)COc3ccccc3C)CC2)cc1	1.17%
COc1ccc(C(CCNCc2ccc(N(C)C)cc2)C(C)C)cc1 (centres unmarked)	-40.5%
Cc1ccc(C)c2nc3sc(C(=O)O)cc3cc12	20.9%
O=C(CN1CCN(c2ccc([N+](=O)[O-])cc2)CC1)Nc1ccccn1	-77.9%
CC(=O)Nc1ccc(Sc2ccccc2C(=O)O)c(C(=O)O)c1	19.4%
NC(=S)N=Nc1c(O)n(CC(=O)Nc2ccccc2)c2ccccc12	16.4%
CCN(CC)S(=O)(=O)c1ccc2c(c1)nc(CCC(=O)OCC(=O)Nc1cc(OC)cc(OC)c1)n2C	-48.5%
C=CCSc1nnc(COc2ccc(=O)n(-c3ccccc3)n2)n1CC	-2.15%
O=C(Cn1ccc(C(F)(F)F)n1)Nc1cccc(S(=O)(=O)N2CCCCC2)c1	-60.5%
CCOc1ccc(NS(=O)(=O)c2ccc(C(=O)N3CCC3)cc2)cc1	-4.09%
Cl.OCCNc1nc(N2CCCCC2)nc2ccccc12	-58.2%
CCn1nc(C(=O)Nc2cccc(S(=O)(=O)N3CCCC3)c2)c2ccccc2c1=O	-22.3%
CCN(c1ccccc1)S(=O)(=O)c1ccc2ccccc2c1	-3.29%
COc1ccc(C(=O)/C=C/Nc2cc(C)on2)c(OC)c1	-6.33%
OCCC1CN(C2CSCCSC2)CCN1Cc1ccccc1 (centres unmarked)	11.9%
Cl.O=C(CN1C2=NCCCN2c2ccccc21)c1ccc(Cl)cc1Cl	-79.6%
COC(=O)c1c(NC(=O)CCCC(=O)O)sc2c1CCCCC2	12.2%
Cc1cc(C)nc(N2CCC(C(=O)NNC(=O)Cc3ccccc3)CC2)n1	8.85%
N#CCOc1coc(CN2CCN(c3cccc(Cl)c3)CC2)cc1=O	-0.696%
Cc1cc(C)n2nc(SC(C)C(=O)N3CCC4(CC3)OCCO4)nc2n1 (centres unmarked)	-0.197%

Compound	hERG current change (%, negative = inhibition) at 10uM
Cc1c(Br)c([N+](=O)[O-])nn1C(C)C(=O)N1CCc2ccccc2C1 (centres unmarked)	-13.4%
O=C(NCCc1nc2ccccc2[nH]1)/C(=C/c1ccc2c(c1)OCO2)NC(=O)c1ccc(Cl)cc1Cl	-76.3%
O=C(c1ccccc1)N1N=C(c2ccccc2)CC1c1ccccc1[N+](=O)[O-] (centres unmarked)	13.4%
COc1ccc(Cl)cc1NC(=O)CN1CCC(n2nnc3ccccc32)CC1	-10.4%
CCCCNC(=O)N1CCN(c2ccccc2OCC)CC1	-0.115%
CN1CCc2c(sc(NC(=O)C3CCCCC3)c2C(N)=O)C1.Cl	2.22%
COc1ccc(C2CC(=O)c3cc(OC)c(OC)cc32)cc1OC (centres unmarked)	20.7%
Cc1cccn2c(=O)c3cc(C(=O)NCc4cccnc4)c(=N)n(C(C)C)c3nc12	-69.4%
Cc1ccc(C)n1NC(=O)c1ccco1	14.8%
CCN1CCN(C(=O)c2ccc(CNS(=O)(=O)c3cccc(OC)c3)cc2)CC1	40.7%
c1ccc(-c2noc(-c3ccc4c(c3)OCO4)n2)cc1	-3.33%
O=C(Nc1ccccc1)c1cc([N+](=O)[O-])ccc1N1CCNCC1	-37.8%
O=C(Nc1ccc2c(c1)OCO2)C(c1ccccc1)N1CCN(C(=O)c2ccco2)CC1 (centres unmarked)	-33.2%
Cc1ccc2[nH]c3c(c2c1)CN(C)CC3.Cl	-5.01%
CCn1c(NC2CCCCC2)nc2ccccc21	-15%
CCOc1ccccc1NC(=O)N1CCC(NC(=O)c2ccccc2C)CC1	-1.06%
CC(C)N(CCCNC(=O)c1nn(C)c2c1CS(=O)(=O)c1ccccc1-2)Cc1ccccc1	-34.5%
CCOC(=O)C(Cc1ccccc1)NC(=O)CCCC(=O)c1ccccc1 (centres unmarked)	0.911%
COc1ccccc1NS(=O)(=O)c1cccc(C(=O)N/N=C/c2ccc(N3CCOCC3)cc2)c1	-8.32%
Oc1ccc(/C=N/Nc2nc(-c3cccnc3)nc3ccccc23)c(O)c1	-2.97%
CCc1ccc2[nH]c(=O)c(CN(CCN(CC)CC)C(=S)NCc3ccco3)cc2c1	-67.9%
[N-]=[N+]=NC[C@H](c1ccccc1)N1CCN(Cc2ccccc2)CCC1=O	-0.754%

Compound	hERG current change (%, negative = inhibition) at 10uM
CC(C)NC(=O)COC(=O)c1ccc(Cl)c(S(N)(=O)=O)c1	18.6%
CCCNC(=O)c1nn2cc(Br)cnc2c1Cl	-73.2%
Cc1nn(-c2ccccc2)c(Cl)c1C(=O)NCCCCNC(=O)c1c(C)nn(-c2ccccc2)c1Cl	-2.76%
Cc1nc2ccccc2n1C1CCN(CC(=O)Nc2ccccc2Br)CC1	-25%
COc1cccc(CN2CCCCC2c2cccnc2)c1 (centres unmarked)	3.01%
CCCC(c1nnnn1Cc1ccco1)N1CCN(C(=O)c2ccco2)CC1.Cl (centres unmarked)	-11.8%
Cc1cccc(NS(=O)(=O)c2ccc(OCC(=O)N3CCCC3)cc2)c1	-19.1%
Fc1ccc(-n2nnc(-c3ccccc3Cl)n2)cc1	12.2%
COc1ccc(CCNC(=O)Cc2nn(C)c(=O)c3ccccc23)cc1OC	0.902%
CN(C)CCCNc1nc(-c2ccccc2)c2c(c1C#N)CC(C)(C)OC2	-57.4%
COc1ccc(CC(=O)Nc2ccc(-c3csc(C)n3)cc2)cc1	7.89%
CC(C)Oc1ccc(C(CC(=O)O)NC(=O)Cc2ccc(Cl)cc2)cc1 (centres unmarked)	24.8%
COc1ccc([C@@H]2Sc3cc(OC)ccc3N(CCN(C(C)C)C(C)C)C(=O)[C@H]2OC(C)=O)cc1.Cl	-75%
O=C(NC(=O)c1ccccc1F)Nc1nc(-c2cccs2)cc(C(F)(F)F)n1	4.49%
Cc1c(N=Cc2c(O)n(CCc3ccc(F)cc3)c(=O)[nH]c2=O)c(=O)n(-c2ccccc2)n1C	-61.9%
COc1ccc(C(=O)Nc2cc(Cl)ccc2Cl)c(OC)n1	-5.79%
COc1ccc(/C(C)=N/NC(=O)CNC(=O)/C=C\c2ccccc2)c(OC)c1	-9.28%
Cc1ccc2c(c1)C1CN(C)CCC1N2C(=O)c1cccc(S(=O)(=O)N2CC(C)CC(C)C2)c1.Cl (centres unmarked)	-44.8%
COC(=O)C1=C(C)N(Cc2ccccc2)C(=NCc2cc(OC)c(OC)c(OC)c2)N[C@H]1c1cccc(F)c1	-23%
COc1ccccc1N1CCN(C2CCN(C3CCC(c4ccccc4)CC3)CC2)CC1.O=C(O)C(=O)O (centres unmarked)	-74.1%
